Bioassay records from PubChem BioAssay.
BaF3 tox – reduces parental Ba/F3 cell viability, JAK2V617F counter-screen; CellTiter-Glo ATP luminescence; inhibition, % at 5.6 µM; 220,000 tested, 1.1% active; AID 1486;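 active means inhibition above a per-campaign cutoff, the mean inhibition of all tested compounds plus 3 SD, cut at about 27% in these data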;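 further: 0% = DMSO wells and 100% = JAK Inhibitor I control wells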
KLF5 inh – inhibitors of KLF5 expression; DLD-1 KLF5 promoter-luciferase reporter, luminescence; inhibition, % at 5 µM; 290,000 tested, 0.23% active; AID 1700;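 active means inhibition above a per-plate limit of that plate's mean compound inhibition plus 3 SD, cut at about 60% in these data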;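 further: 0% = DMSO wells and 100% = LY294002 at 200 µM; higher means less KLF5 promoter-driven luciferase light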
IEC-6 cytotox – counter-screen for KLF5 inhibitors: cytotoxicity in IEC-6 cells; IEC-6 cytotoxicity, luminescence viability; inhibition, % at 5 µM; 290,000 tested, 0.78% active; AID 1825; in the data active means inhibition above about 22%;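 further: 0% = plate median of test compound wells and 100% = cytotoxic reference compound wells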
aSyn UTR inh – 5' untranslated region of α-synuclein, MLPCN primary screen | alpha-synuclein 5'UTR reporter, inhibitor activity | inhibition, % (tested at 7.5 µM) | 300,000 tested, 0.82% active | AID 1813; in the data active means inhibition above about 60%;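 further: H4 neuroglioblastoma cells stably carrying SNCA 5'UTR luciferase fusion; 0% = DMSO wells and 100% = positive control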
APP 5UTR inh – APP translation inhibition; SH-SY5Y APP 5'UTR-luciferase reporter, luminescence; inhibition, % at 2 µM; 190,000 tested, 0.82% active;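 active means inhibition above a set limit, derived from the sample mean plus 3 SD, cut at about 45% in these data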
Ba/F3 V617F tox – lowers viability of Ba/F3 cells expressing EpoR and JAK2V617F. ATP luminescence. inhibition, % at 5.6 µM. 220,000 tested, 1.1% active. AID 1446;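 active means inhibition above the campaign mean plus 3 SD over all tested compounds, cut at about 24% in these data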;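 further: cytokine-independent growth of Ba/F3 cells driven by EpoR plus mutant JAK2; 0% = DMSO-treated cells and 100% = JAK inhibitor I control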
The depositor's hits bear a star; ? = inconclusive; . = not tested or not shown. An excerpt weighted towards active compounds, which were near 2.1% of everything screened.

SMILES	BaF3 tox	KLF5 inh	IEC-6 cytotox	aSyn UTR inh	APP 5UTR inh	Ba/F3 V617F tox
CCOc1ccc(S(=O)(=O)Nc2ccccc2C(=O)N2CCOCC2)cc1	.	-18	-5	2	.	.
Cc1ccc(-c2nnc(SCC(C)C)n2C)cc1	33*	-61	0	-146	-47	30*
O=[N+]([O-])c1cc(Cl)c2cccnc2c1O	6	2	-4	1	8	0
O=C1C2C3C=CC(C3)C2C(=O)N1/N=C/c1cn(Cc2ccc(F)cc2)c2ccccc12 (centres undefined)	2	-36	-1	42	13	5
CC#CC[N+](C)(C)CCCCCCCC	63*	27	8	5	.	66*
O=C(NC(=S)NC1CCCCCCCCCCC1)c1cccnc1	65*	-9	-4	31	2	-2
CN1Cc2c(N3CCOCC3)nc3sc(C(=O)c4ccc(Br)cc4)c(N)c3c2CC1(C)C	0	-5	-2	105*	.	5
Cc1ccc(NC(=S)N(CCCN2CCOCC2)Cc2ccco2)cc1C	9	-15	-6	.	-20	-1
CCOC(=O)C1=C(c2ccccc2)ON(C)C1c1ccccc1 (centres undefined)	39*	2	-1	2	2	26*
COc1cc(/C=C(\C#N)C(N)=O)ccc1OCc1c(C)no[n+]1[O-]	0	-27	-6	-12	.	-5
CCOC(=O)C1CCN(CC(=O)c2ccc(O)c(C)c2O)CC1	.	-20	-4	-4	.	.
CCN(CC(=O)Nc1ccccc1OC)CC(=O)Nc1ccccc1-c1ccccc1	2	17	24*	.	3	2
O=C(N/N=C/c1ccc(OC(=O)c2ccc(Br)cc2)cc1)c1ccncc1	.	-13	-6	-14	.	.
COc1cccc(CN(C)C(=O)c2cc(COc3ccc4ncccc4c3)on2)c1	71*	-32	14	-15	9	54*
C/C(=N\NC(=O)c1ccccc1)c1nc2ccccc2n1C	5	-28	7	62*	20	-2
CC(=O)c1c(C)[nH]c(C(=O)Nc2ccc(C)cn2)c1C	7	-64	-5	85*	-58	1
CC(CCc1ccccc1)NC(=O)c1ccc(-n2cncn2)c([N+](=O)[O-])c1 (centres undefined)	.	.	.	-4	.	.
COc1ccc(N(C(=O)Cn2nnc(-c3ccc(F)cc3)n2)C(C)C(=O)NC2CCCC2)cc1OC (centres undefined)	.	35	9	14	.	.
COCCNC(=O)/C(C#N)=C\c1ccc(CNC(=O)C(=O)Nc2ccc(C)c(C)c2)o1	10	3	3	9	-16	2
CCn1c(SCc2nc(-c3ccccc3)no2)nnc1-c1ccco1	5	7	-3	-32	3	-2
CCCCCOc1ccc(Br)cc1CSC(=N)N	47*	25	49*	28	63*	60*
COc1ccc2oc(C(=O)Nc3ccc(N4CCOCC4)cc3)c(C)c2c1	.	.	.	-44	.	.
CC(=O)Nc1nc(SCC(=O)NCc2ccc(F)cc2)[nH]c(=O)c1NC(=O)c1cccs1	-1	-37	-1	-8	-20	-3
Cc1ccc(-n2nc3c(=O)n(CC(=O)NCCc4cccs4)nc(C)c3c2C)cc1	.	-8	6	43	.	.
CNS(=O)(=O)c1cccc(C(=O)Nc2cccc(Cl)c2)c1	2	-56	1	-111	48*	0
SMILES	BaF3 tox	KLF5 inh	IEC-6 cytotox	aSyn UTR inh	APP 5UTR inh	Ba/F3 V617F tox
Cc1cnc(NC(=O)C2COc3ccccc3O2)s1 (centres undefined)	2	-113	-1	71*	-144	-7
CC1CN(c2ccc([N+](=O)[O-])c(NCCOc3ccc(Cl)cc3)c2)CC(C)N1 (centres undefined)	.	-16	-2	104*	.	.
COCCNC(=O)NC1(C(F)(F)F)Oc2ccc(Cl)cc2O1 (centres undefined)	39*	-32	11	-59	31	46*
CCCC(=O)Nc1ccc(S(=O)(=O)Nc2cc(OC)ncn2)cc1	.	-32	-4	-4	.	.
Oc1ccccc1-c1cc(C(F)(F)C(F)F)nc(-c2ccccc2)n1	0	1	-8	.	-1	-1
COC(=O)c1cc(-c2c(-c3cc(OC)c(OC)c(OC)c3)noc2C)cc([N+](=O)[O-])c1	.	-24	0	21	.	.
O=C(O)c1ccccc1C(=O)Nc1ccc(Oc2ccccc2)cc1	0	18	-3	-4	.	-5
Cc1cc(C)c2ccc(N)nc2c1O	3	-20	3	65*	66*	-2
O=[N+]([O-])c1ccccc1C1Nc2cccc3cccc(c23)N1	100*	10	11	-27	14	79*
COc1cc(C(=O)OCC(=O)N2CCC(Cc3ccccc3)CC2)cc(OC)c1OC	.	.	.	15	.	.
COc1cc2c(cc1OC)CN(C(=O)/C=C/c1ccc([N+](=O)[O-])cc1)CC2	.	-17	-2	4	.	.
CC(=O)N(C)c1ccc(OCC(O)Cn2c(C)nc3ccccc32)cc1 (centres undefined)	42*	-47	4	1	4	29*
Oc1ccccc1/C=N/Nc1nccnc1Cl	8	-58	1	88*	42	10
COCCn1c(SCC(=O)Nc2cc(C)on2)nc2c(c1=O)SCC2	.	-23	0	-19	.	.
CCC(=O)N1CCN(c2ccccc2NC(=O)Cc2ccccc2)CC1	1	-4	4	7	-16	-3
O=C(OC(C(=O)NCc1ccc2c(c1)OCO2)c1ccncc1)c1ccc(Cl)nc1 (centres undefined)	81*	4	6	-5	17	4
O=C(N/N=C/c1cc([N+](=O)[O-])ccc1Cl)c1cnccn1	6	-7	-1	81*	34	-3
Cc1[nH][nH]c(=O)c1C(c1c(C)[nH][nH]c1=O)c1cn(Cc2ccc(Cl)c(Cl)c2)c2ccccc12	8	-18	8	90*	81*	0
Cc1ccc(CNC(=O)Cn2nnc(C(=O)Nc3cc(C)ccc3C)c2N)cc1	.	-14	12	10	.	.
COc1ccc2nc(C)cc(SCC(=O)N/N=C/c3ccc(O)cc3O)c2c1	15	22	5	80*	36	7
O=C(NCc1ccccc1)C(=O)Nc1cccc(C(=O)O)c1	-1	-90	12	74*	.	5
Cc1cc(C)c(S(=O)(=O)N2CCCCC2CCNC(=O)C(=O)NCc2ccccn2)c(C)c1 (centres undefined)	.	.	.	-13	.	.
COc1ccc(NC(=O)CSCC(=O)Nc2cc(Cl)ccc2N2CCCC2)cc1	.	-27	-7	-5	.	.
Cc1cc(NC(=O)c2ccc3c(c2)OCCO3)no1	2	-104	-3	62*	-106	-2
O=C(O)/C=C(\Oc1ccccc1)C1(O)CCCCC1	-1	-16	-2	9	.	4
Cc1noc(C)c1CSc1nc2[nH]ncc2c(=O)n1-c1ccccc1	73*	74*	82*	?	94*	70*
Cc1cc(C2=NNC(=NC3CC3)SC2)c(C)n1-c1ccccc1F	4	-16	6	99*	70*	-1
